Data: PubChem BioAssay (Tox21)
Unmarked numbers belong to inactive results. Results filed as inconclusive are left out. A call without a number means that no potency is given here. Active and inactive are the calls of the source. Unless noted, calls come from the whole dose curve; as a rule, active = well fitted curve in the direction sought with a large enough effect in the repeat runs; inconclusive = weak or mixed curves; inactive = no such curve, though single readings can be large; an effect the other way counts as inactive or inconclusive.

Columns and labels:
[1] = A CellTox Green Cytotoxicity Assay to monitor cytotoxicity in HepG2 cells - 8 hour (AID 1224890); note: nearly all actives have a fitted effect of over 45% in size
How it was run: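 Using 1536-well format, dye-containing HepG2 suspension was seeded, allowed 5 h at 37 C/5% CO2, dosed by pintool with compounds, positive and negative controls, and imaged for fluorescence across 40 h.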

[2] = qHTS assay to identify small molecule antagonists of the estrogen receptor alpha (ER-alpha) signaling pathway using the BG1 cell line in the presence of 0.1 nM 17-beta-estradiol - cell viability counter screen (AID 1259241); note: nearly all actives have a fitted effect of over 40% in size
How it was run: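 In this screen, hormone-deprived VM7Luc4E2 cells were seeded at 4,000 per well, dosed with compound and 0.1 nM estradiol final, and incubated 22 hr at 37C and 5% CO2; fluorogenic live-cell protease signal reported viability.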

[3] = qHTS assay to identify small molecule antagonists of the androgen receptor (AR) signaling pathway using the MDA cell line in the presence of 0.5 nM R1881 - cell viability counter screen (AID 1259242); note: nearly all actives have a fitted effect of over 45% in size
How it was run: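 Viability of MDA-kb2 cells was multiplexed with the luciferase AR readout; after 16 hr with compounds and R1881 at 0.5 nM final, CellTiter-Fluor fluorescence was recorded.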

[4] = target: Androgen receptor (Homo sapiens) (UniProt P10275); assay: qHTS assay to identify small molecule antagonists of the androgen receptor (AR) signaling pathway using the MDA cell line in the presence of 0.5 nM R1881 (AID 1259243); note: nearly all actives have a fitted effect of over 50% in size; note: potency is the fitted concentration of half-maximal effect
How it was run: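 Reporter cells cultured without CO2 receive test chemicals, then 0.5 nM R1881 final; after 16 hr at 37C, ONE-Glo is added and light output recorded.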

[5] = qHTS assay to identify small molecule phospholipidosis (PLD) inducers (AID 1259344; active = well fitted curve in the direction sought with a large enough effect; an effect the other way counts as inactive or inconclusive)
How it was run: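 Fluorescent phospholipid staining (LipidTOX Red) measured by automated microscopy in fixed HepG2 cells after 24 h treatment; nuclei counterstained with Hoechst 33342; amiodarone as reference inducer.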

[6] = qHTS assay to identify small molecule HDAC inhibitors (AID 1259364); note: potency is the fitted concentration of half-maximal effect;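 note: wild-type HCT-116 cells with endogenous class I/II HDAC activity; nearly all actives have a fitted effect of over 45% in size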; for activity change, negative = inhibition: top concentration of the series differs between compounds
How it was run: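 Read-out: luminescence of HDAC-Glo I/II reagent, 30 min RT, reflecting class I/II deacetylase activity in whole HCT-116 cells pre-exposed 2 h to DMSO-dissolved compounds.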

[7] = qHTS assay to identify small molecule HDAC inhibitors - cell viability counter screen (AID 1259365); note: series mostly up to about 92 µM; nearly all actives have a fitted effect of over 50% in size
How it was run: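 Measured quantity is CellTiter-Glo luminescence from wild-type HCT-116 cells after compound incubation of 2hr at 37C, 5% CO2; reagent developed 30min at room temperature.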

[8] = qHTS assay to identify small molecule agonists of the sonic hedgehog signaling (Shh) pathway - cell viability counter screen (AID 1259366); note: nearly all actives have a fitted effect of over 50% in size
How it was run: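 In quantitative high-throughput format, 3T3 Gli1-Luc cells were exposed to compounds for 24hr and multiplexed for viability using CellTiter-Fluor, incubated 1hr at 37C before the fluorescence read.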

[9] = qHTS assay to identify small molecule antagonists of the sonic hedgehog signaling (Shh) pathway - cell viability counter screen (AID 1259367); note: nearly all actives have a fitted effect of over 55% in size
How it was run: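 Using CellTiter-Fluor, viability of Gli1-Luc reporter 3T3 cells is read by fluorescence in the wells used for the Shh luciferase assay. Treatment lasts 23 hr with conditioned medium, then reagent 1 hr at 37C.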

[10] = target: Estrogen receptor (Homo sapiens) (UniProt P03372); assay: qHTS assay to identify small molecule antagonists of the estrogen receptor alpha (ER-alpha) signaling pathway using the BG1 cell line in the presence of 0.1 nM 17-beta-estradiol (AID 1259244); note: nearly all actives have a fitted effect of over 50% in size
How it was run: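 Estradiol at 0.1 nM (final) stimulates the endogenous ER-alpha of VM7Luc4E2 cells carrying an ERE-driven luciferase; compounds are co-incubated 22 h at 37C and luciferase output quantified by luminescence.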

Chain of Androgen receptor (Homo sapiens) (P10275 whole entry, looked up): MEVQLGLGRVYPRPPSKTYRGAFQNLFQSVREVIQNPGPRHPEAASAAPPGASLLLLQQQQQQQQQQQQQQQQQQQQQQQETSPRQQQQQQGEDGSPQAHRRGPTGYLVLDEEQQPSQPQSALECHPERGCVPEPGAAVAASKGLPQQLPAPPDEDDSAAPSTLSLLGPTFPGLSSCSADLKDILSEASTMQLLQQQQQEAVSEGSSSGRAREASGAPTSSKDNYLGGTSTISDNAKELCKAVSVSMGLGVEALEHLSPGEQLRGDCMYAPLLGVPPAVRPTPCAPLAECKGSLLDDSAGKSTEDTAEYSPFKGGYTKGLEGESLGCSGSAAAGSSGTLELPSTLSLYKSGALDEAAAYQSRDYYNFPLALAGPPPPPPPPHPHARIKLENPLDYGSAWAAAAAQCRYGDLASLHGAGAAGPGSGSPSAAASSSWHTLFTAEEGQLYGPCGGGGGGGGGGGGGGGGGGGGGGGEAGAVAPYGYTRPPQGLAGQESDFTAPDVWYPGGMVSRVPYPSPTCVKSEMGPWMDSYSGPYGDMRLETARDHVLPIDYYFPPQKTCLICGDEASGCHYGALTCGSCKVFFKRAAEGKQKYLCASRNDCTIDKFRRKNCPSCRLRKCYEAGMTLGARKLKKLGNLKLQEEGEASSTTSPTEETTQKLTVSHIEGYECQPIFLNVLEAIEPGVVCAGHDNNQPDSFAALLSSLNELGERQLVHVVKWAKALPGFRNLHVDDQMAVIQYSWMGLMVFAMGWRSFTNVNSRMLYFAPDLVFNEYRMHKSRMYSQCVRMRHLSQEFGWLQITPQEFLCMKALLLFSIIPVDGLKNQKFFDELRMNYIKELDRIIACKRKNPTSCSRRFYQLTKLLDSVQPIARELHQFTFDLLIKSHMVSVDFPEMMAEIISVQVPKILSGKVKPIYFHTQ
Chain of Estrogen receptor (Homo sapiens) (P03372 whole entry, looked up): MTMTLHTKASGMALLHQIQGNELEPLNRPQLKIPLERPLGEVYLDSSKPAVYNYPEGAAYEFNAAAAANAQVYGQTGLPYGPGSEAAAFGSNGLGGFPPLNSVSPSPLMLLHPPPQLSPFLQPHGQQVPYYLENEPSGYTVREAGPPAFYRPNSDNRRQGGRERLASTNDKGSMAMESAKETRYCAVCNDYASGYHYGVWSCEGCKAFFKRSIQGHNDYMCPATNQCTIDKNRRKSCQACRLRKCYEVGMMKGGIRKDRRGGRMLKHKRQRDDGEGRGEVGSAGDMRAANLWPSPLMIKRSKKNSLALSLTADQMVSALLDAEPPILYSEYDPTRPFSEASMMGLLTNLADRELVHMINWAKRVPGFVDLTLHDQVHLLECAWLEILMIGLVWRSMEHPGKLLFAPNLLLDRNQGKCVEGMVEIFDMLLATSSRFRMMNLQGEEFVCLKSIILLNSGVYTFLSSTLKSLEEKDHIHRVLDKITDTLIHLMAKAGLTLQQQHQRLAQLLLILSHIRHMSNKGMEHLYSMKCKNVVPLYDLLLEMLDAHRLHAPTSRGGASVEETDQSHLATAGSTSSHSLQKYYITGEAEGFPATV

Cn1cnc2c(F)c(Nc3ccc(Br)cc3Cl)c(C(=O)NOCCO)cc21
Potency [1]: inactive
Potency [2]: inactive
outcome [3]: inactive
Potency [4]: 5.96 µM (active)
outcome [5]: inactive
Potency [6]: inactive
outcome [7]: inactive

CN(C)Cc1ccccc1
Potency [1]: inactive
Potency [2]: inactive
outcome [3]: inactive
Potency [4]: inactive
outcome [5]: inactive
Potency [6]: inactive
outcome [7]: inactive
Potency [8]: inactive
Potency [9]: inactive

CCOC(=O)c1cc(=O)c2c(OCC(COc3cccc4oc(C(=O)OCC)cc(=O)c34)OC(=O)[C@@H](N)CCCCN)cccc2o1
Potency [1]: inactive
Potency [2]: inactive
outcome [3]: inactive
Potency [4]: inactive
Potency [10]: inactive
Potency [6]: inactive
outcome [7]: inactive
Potency [8]: inactive
Potency [9]: inactive

CC(C)(C)c1cccc(O)c1
Potency [1]: inactive
Potency [2]: inactive
outcome [3]: inactive
Potency [4]: inactive
Potency [10]: inactive
Potency [6]: inactive
outcome [7]: inactive
Potency [8]: inactive
Potency [9]: inactive

CC1(O)CSC(C)(O)CS1 (stereo unspecified)
Potency [1]: inactive
Potency [2]: inactive
outcome [3]: inactive
Potency [4]: inactive
Potency [10]: inactive
Potency [6]: 21.7 µM (active)
Potency [8]: inactive
Potency [9]: inactive

CC(Oc1c(Cl)cccc1Cl)C1=NCCN1 (stereo unspecified)
Potency [1]: inactive
Potency [2]: inactive
outcome [3]: inactive
Potency [4]: inactive
Potency [6]: inactive
outcome [7]: inactive
Potency [8]: inactive
Potency [9]: inactive

Cc1c(C(=O)NCCO)[n+](=O)c2ccccc2n1[O-]
Potency [1]: inactive
Potency [2]: inactive
outcome [3]: inactive
Potency [4]: inactive
outcome [5]: inactive
Potency [6]: inactive
Potency [8]: inactive
Potency [9]: inactive

CCN(CC)CC1CCCCN1CC(=O)N1c2ccccc2C(=O)Nc2cccnc21 (stereo unspecified)
Potency [1]: inactive
Potency [2]: inactive
outcome [3]: inactive
Potency [10]: inactive
outcome [5]: inactive
Potency [6]: inactive
outcome [7]: inactive
Potency [8]: inactive
Potency [9]: inactive

COC(=O)/C=C(/C)N
Potency [1]: inactive
Potency [2]: inactive
outcome [3]: inactive
Potency [4]: inactive
Potency [10]: inactive
Potency [6]: inactive
outcome [7]: inactive
Potency [8]: inactive

CCC(=O)Nc1ccc(O)cc1
Potency [1]: inactive
Potency [2]: inactive
outcome [3]: inactive
Potency [10]: inactive
outcome [5]: inactive
Potency [6]: inactive
outcome [7]: inactive
Potency [8]: inactive

OC[C@H]1O[C@@H](O[C@H]2[C@H](O)[C@@H](O)[C@H](O)O[C@@H]2CO)[C@H](O)[C@@H](O)[C@H]1O
Potency [1]: inactive
Potency [2]: inactive
outcome [3]: inactive
Potency [4]: inactive
Potency [10]: inactive
Potency [6]: inactive
outcome [7]: inactive
Potency [8]: inactive
Potency [9]: inactive

CC(C)CCCCCCc1ccc(OCCOCCO)cc1
Potency [1]: inactive
Potency [2]: inactive
outcome [3]: inactive
Potency [4]: inactive
Potency [10]: inactive
Potency [6]: inactive
outcome [7]: inactive
Potency [8]: inactive
Potency [9]: inactive

CCOc1ccc(NC(N)=O)cc1
Potency [1]: inactive
Potency [2]: inactive
outcome [3]: inactive
Potency [10]: inactive
Potency [6]: inactive
outcome [7]: inactive
Potency [8]: inactive
Potency [9]: inactive

O=C(O)c1cccc(Cl)c1Cl
Potency [1]: inactive
Potency [2]: inactive
outcome [3]: inactive
Potency [10]: inactive
Potency [6]: inactive
outcome [7]: inactive
Potency [8]: inactive
Potency [9]: inactive

CCCNC(C)(C)COC(=O)c1ccccc1
Potency [1]: inactive
Potency [2]: inactive
outcome [3]: inactive
Potency [10]: inactive
outcome [5]: inactive
Potency [6]: inactive
Potency [8]: inactive

CCN[C@H]1CN(CCCOC)S(=O)(=O)c2sc(S(N)(=O)=O)cc21
Potency [1]: inactive
Potency [2]: inactive
outcome [3]: inactive
Potency [10]: inactive
outcome [5]: inactive
Potency [6]: inactive
Potency [8]: inactive
Potency [9]: inactive

O=C1CCCc2ccccc21
Potency [1]: inactive
Potency [2]: inactive
outcome [3]: inactive
Potency [10]: inactive
Potency [6]: inactive
outcome [7]: inactive
Potency [8]: inactive
Potency [9]: inactive

CC(C)(CO)[C@@H](O)C(=O)NCCC(=O)O
Potency [1]: inactive
Potency [2]: inactive
outcome [3]: inactive
Potency [10]: inactive
outcome [5]: inactive
Potency [6]: inactive
outcome [7]: inactive
Potency [8]: inactive
Potency [9]: inactive

OCc1c2ccccc2cc2ccccc12
Potency [1]: inactive
Potency [2]: inactive
outcome [3]: inactive
Potency [10]: inactive
Potency [6]: inactive
outcome [7]: inactive
Potency [8]: inactive
Potency [9]: inactive

CS(=O)(=O)c1ccc([C@@H](O)[C@@H](CF)NC(=O)C(Cl)Cl)cc1
Potency [1]: inactive
Potency [2]: inactive
outcome [3]: inactive
Potency [10]: inactive
outcome [5]: inactive
Potency [6]: inactive
outcome [7]: inactive
Potency [8]: inactive
Potency [9]: inactive

Cc1c(-c2ccccc2)oc2c(C(=O)OCCN3CCCCC3)cccc2c1=O
Potency [1]: inactive
Potency [2]: inactive
outcome [3]: inactive
Potency [10]: inactive
outcome [5]: inactive
Potency [6]: inactive
outcome [7]: inactive
Potency [8]: inactive
Potency [9]: inactive

COC(=O)c1ccc2cc(C(=O)OC)ccc2c1
cytotoxicity increase [1]: -0.23% [at 15.8 µM]
activity change, negative = cytotoxicity [2]: -8.86% [at 19 µM]
viability change, negative = cytotoxic [3]: 1.72% [at 19 µM]
activity change, negative = inhibition [10]: -28.1% [at 19 µM]
activity change, negative = inhibition [6]: -8.76% [at 19 µM]
activity change, negative = cytotoxicity [7]: -11% [at 19 µM]
viability change, negative = cytotoxic [8]: 0.624% [at 19 µM]

CCOC(=O)C(Br)c1ccccc1 (stereo unspecified)
Potency [1]: inactive
Potency [2]: inactive
outcome [3]: inactive
Potency [10]: inactive
Potency [6]: inactive
outcome [7]: inactive
Potency [8]: inactive
Potency [9]: inactive

CCCCCCC
Potency [1]: inactive
Potency [2]: inactive
outcome [3]: inactive
Potency [10]: inactive
Potency [6]: inactive
outcome [7]: inactive
Potency [8]: inactive
Potency [9]: inactive

CCC/C=C/CO
Potency [1]: inactive
Potency [2]: inactive
outcome [3]: inactive
Potency [10]: inactive
Potency [6]: inactive
outcome [7]: inactive
Potency [8]: inactive

CCCc1c2oc(C(=O)O)cc(=O)c2cc2c(=O)cc(C(=O)O)n(CC)c12
Potency [1]: inactive
Potency [2]: inactive
outcome [3]: inactive
Potency [10]: inactive
Potency [6]: inactive
outcome [7]: inactive
Potency [8]: inactive
Potency [9]: inactive

CCc1cc(Cl)c(OC)c(C(=O)NC[C@@H]2CCCN2CC)c1O
Potency [1]: inactive
Potency [2]: inactive
outcome [3]: inactive
Potency [10]: inactive
Potency [6]: inactive
outcome [7]: inactive
Potency [8]: inactive
Potency [9]: inactive
